Results reported in PubChem BioAssay AID1851 (National Center for Advancing Translational Sciences (NCATS), 2009).
Values joined by “and” are separate entries in the source; they are usually repeats but may differ in a detail not shown here. Equal entries are not always repeated. Hit rate of the full screen: of about 16,000 compounds, about 4,000 (25%) were called active. Roughly 26% stayed inconclusive and do not appear here. The call rests on the fitted dose curve; in most records, active means well fitted curve in the direction sought with a large enough effect; inconclusive means small, poorly fitted or top-dose-only effect, or effect the other way; inactive means no such curve, though single readings can be large or run the other way. Only a sample is shown. Where a structure was tested more than once in an assay, its records may differ in their call.

These molecules were tested against Cytochrome P450 2C9 (Homo sapiens) (UniProt P11712) (assay: Cytochrome panel assay with activity outcomes). Settings: recombinant CYP, pro-luciferin dealkylation, luminescence, p450-cyp2c9; series mostly up to 57.1 µM.
On the % scale 0 is the no-effect control and ±100 the full control effect.

Chain of Cytochrome P450 2C9 (Homo sapiens) (P11712 whole entry, looked up): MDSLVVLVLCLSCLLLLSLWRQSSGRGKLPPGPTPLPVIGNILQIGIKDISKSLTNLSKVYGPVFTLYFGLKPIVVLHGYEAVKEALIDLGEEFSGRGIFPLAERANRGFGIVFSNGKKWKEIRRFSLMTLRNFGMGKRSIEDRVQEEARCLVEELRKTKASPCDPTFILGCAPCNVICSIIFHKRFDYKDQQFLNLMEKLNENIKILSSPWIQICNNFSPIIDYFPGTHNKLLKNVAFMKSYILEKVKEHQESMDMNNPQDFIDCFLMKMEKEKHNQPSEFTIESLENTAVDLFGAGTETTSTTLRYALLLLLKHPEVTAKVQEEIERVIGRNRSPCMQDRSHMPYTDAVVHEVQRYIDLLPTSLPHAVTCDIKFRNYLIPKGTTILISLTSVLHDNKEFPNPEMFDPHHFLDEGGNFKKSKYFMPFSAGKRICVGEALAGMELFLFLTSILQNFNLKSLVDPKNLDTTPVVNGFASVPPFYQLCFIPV

| SMILES | activity, negative = inhibition | AC50 |
| --- | --- | --- |
| CCCN1CCC[C@H](c2cccc(O)c2)C1 | inactive |  |
| C(#CCN1CCCC1)CN1CCCC1 | 7.11% [at 25.6 µM] (inactive) |  |
| C[C@@]12CCC(=O)C=C1C=C[C@H]1[C@H]3CC[C@](O)(CCC(=O)O)[C@]3(C)CC[C@@H]12 | inactive |  |
| CC(=O)[C@@H]1CC[C@H]2[C@H]3CC[C@H]4C[C@@H](O)CC[C@]4(C)[C@@H]3CC[C@]12C |  | 2000 nM (active) |
| Oc1ccc2c3c1O[C@H]1c4c(c5ccccc5n4Cc4ccccc4)C[C@]4(O)[C@H](C2)N(CC2CC2)CC[C@@]314 | inactive |  |
| N[C@@H]1C=CC=C(C(=O)O)C1 | inactive |  |
| CC(C)N(CC[C@@](C(N)=O)(c1ccccc1)c1ccccn1)C(C)C | inactive |  |
| CCCN1CCO[C@@H]2c3cc(O)ccc3OC[C@H]21 | inactive |  |
| N#Cc1ccc(CN2CCC3(CC2)CCN(C(=O)Oc2ccccc2)CC3)cc1 | inactive |  |
| O=C1C[C@@H](c2ccc(O)cc2)Oc2cc(O)cc(O)c21 | inactive |  |
| COC(=O)c1[nH]c2ccc(Br)cc2c1NC(=O)Oc1ccccc1 |  | 8910 nM (active) |
| O=C(O)Cc1cccnc1C(=O)O | inactive |  |
| CN1C(=O)C(=Cc2ccccc2Oc2ccc(Cl)c(F)c2)C(=O)N(C)C1=O |  | 6310 nM (active) |
| CN1CCN(c2ccc3ccccc3n2)CC1 | inactive |  |
| COc1ccc(C(=O)OC2C[C@H]3CC[C@@H](C2)N3C)cc1OC (some centres not stated) | inactive |  |
| CCN1C[C@]2(C)CC[C@H](OC)[C@@]34[C@@H]2[C@H](OC(C)=O)[C@]2(OCO[C@@]25C[C@@H](OC)[C@@H]2C[C@@]3(O)[C@H]5[C@@H]2OC)[C@H]14 | inactive |  |
| NNC(N)=O | inactive |  |
| CN(C)C=C1C(=O)N(C2CCCCC2)C(=O)N(C2CCCCC2)C1=O |  | 2240 nM (active) |
| OCc1cnc[nH]1 | inactive |  |
| N[C@H](CCCCCP(=O)(O)O)C(=O)O | inactive |  |
| C=C(C)[C@H]1CC[C@]2(C(=O)O)CC[C@]3(C)[C@@H](CC[C@H]4[C@@]5(C)CC[C@@H](O)C(C)(C)[C@@H]5CC[C@@]43C)[C@H]12 | inactive |  |
| CCCC(CCC)C(=O)O | inactive |  |
| COc1ccccc1N1CCNCC1 | inactive |  |
| O=C(Cc1ccc(Cl)c(Cl)c1)N1CCCC[C@H]1CN1CCCC1 | inactive |  |

| SMILES | activity, negative = inhibition | AC50 |
| --- | --- | --- |
| O=C1NC(=O)N(CCNc2ncc(C(F)(F)F)cc2Cl)C(=O)C1/C=N/OCc1c(F)cccc1Cl (configuration not stated) |  | 794 nM (active) |
| Clc1cncc(N2CCNCC2)n1 |  | 2000 nM (active) |
| CC(=O)OCC(=O)[C@@H]1CC[C@H]2[C@H]3CC[C@H]4C[C@@H](O)CC[C@]4(C)[C@@H]3C(=O)C[C@@]12C | inactive |  |
| CC(C)Oc1cc(-n2c(=S)[nH]c3ccccc3c2=O)c(Cl)cc1Cl |  | 2240 nM (active) |
| C=C(C)[C@H]1CC[C@]2(CO)CC[C@]3(C)[C@@H](CC[C@H]4[C@@]5(C)CC[C@@H](O)C(C)(C)[C@@H]5CC[C@@]43C)[C@H]12 | inactive |  |
| O=C(O)c1nn(Cc2ccc(Cl)cc2Cl)c2ccccc12 | inactive |  |
| O=C(Oc1ccc(S(=O)(=O)F)cc1F)c1ccccc1Cl | -12.2% [at 11.4 µM] (inactive) |  |
| O=c1cccc2n1CC1CNC[C@H]2C1 | inactive |  |
| COC(=O)N1CCN(C(=O)Cc2ccc(Cl)c(Cl)c2)[C@H](CN2CCCC2)C1 |  | inactive and 12.6 µM (active) |
| O=c1cc(-c2ccc(O)c(O)c2)oc2cc(O)cc(O)c12 | inactive |  |
| CC1=C(C)[N+](=O)C2(O)CCCCC2(C)N1[O-] (configuration not stated) | inactive |  |
| CC(C)[C@@H]1CN[C@H](C(=O)O)[C@@H]1CC(=O)O | inactive |  |
| c1cncc([C@@H]2CCCCN2)c1 | inactive |  |
| CC(C)(C)NC[C@H](O)c1cc(Cl)c(N)c(Cl)c1 | inactive |  |
| CC(C)CN1CC2(CCN(C(=O)Oc3ccccc3)CC2)C1 | inactive |  |
| O=C(O)CS(=O)(=O)C(c1ccccc1)c1ccccc1 | -12.7% [at 11.4 µM] (inactive) |  |
| O=C1Nc2ccc(I)cc2/C1=C/c1cc(Br)c(O)c(Br)c1 |  | 12600 nM (active) |
| Oc1ccc2c3c1O[C@H]1c4[nH]c5c(c4C[C@@]4(O)[C@@H](C2)N(CC2CC2)CC[C@]314)C[C@]1(O)[C@H]2Cc3ccc(O)c4c3[C@@]1(CCN2CC1CC1)[C@@H]5O4 | inactive |  |
| CCOC(=O)N1CCC(NC(=O)CCc2nc(C3=CCN(C)CC3)no2)CC1 | inactive |  |
| COc1cc(CCN)c(OC)c(OC)c1 | -1.31% [at 11.4 µM] (inactive) |  |
| O=C1CC[C@]2(O)[C@H]3Cc4ccc(O)c5c4[C@@]2(CCN3CC2CC2)[C@@H]1O5 | inactive |  |
| C=C1C/C(=C\C)C(=O)O[C@@H]2CCN3CC=C(COC(=O)[C@@]1(C)O)[C@H]23 | inactive |  |
| C[C@]1(C(=O)O)[C@@H]2CC[C@@H](O2)[C@@]1(C)C(=O)O | inactive |  |
